Consider 19 molecules from PubChem BioAssay (NCATS).

Results filed as inconclusive are left out. Activity calls are given as the source filed them. Calls follow the shape of the dose curve; as a rule, active = well fitted curve in the direction sought with a large enough effect; inconclusive = small, poorly fitted or top-dose-only effect, or another doubt; inactive = no such curve, though single readings can be large; an effect the other way counts as inactive or inconclusive.

Assay [1] is described as follows: qHTS assay for measurement of the activity of small molecule inhibitors on Zika virus induced Caspase-3 activity in human astrocytoma cells (AID 1224859). The method in brief:
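Human SNB-19 astrocytoma cells in RPMI 1640 with 10% FBS receive compound one hour ahead of Zika virus at 2 FFU/cell. After 6 h infection, caspase-3/7 activity is detected by Caspase-Glo luminescence.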

The nature of assay [2]: qHTS assay to identify small molecule inhibitors of chordoma cells - UCH-1 (AID 1259355). Also: nearly all actives have a fitted effect of over 55% in size. The method in brief:
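Cells (800/well) were seeded and left overnight at 37 C, 5% CO2, then treated with drugs at 15 concentrations plus a combination mix of auranofin, camptothecin, doxorubicin, rubitecan and topotecan. Viability after 48hr was read by CellTiter-Glo luminescence.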

The nature of assay [3]: qHTS assay to identify small molecule inhibitors of chordoma cells - UCH-2 (AID 1259356). Also: series mostly up to about 46 µM.
Assay [4] can be described thus: P-glycoprotein substrates identified in KB-8-5-11 adenocarcinoma cell line, qHTS therapeutic library screen (AID 1346987). Also: nearly all actives have a fitted effect of over 65% in size. Also: potency is read from the fitted curve at half-maximal effect. The method in brief:
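KB-8-5-11: colchicine-selected sub-line of KB-3-1 over-expressing P-gp; assay medium lacked colchicine. 72 h drug exposure at 37 degree C, CellTiter-Glo.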

The nature of assay [5]: NS1 protein of Zika virus - qHTS assay to identify small molecule inhibitors in human HEK 293 cells (AID 1347053). Also: series mostly up to about 46 µM; nearly all actives have a fitted effect of over 55% in size. The method in brief:
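HEK 293; 20 h pre-culture, 37 C/5% CO2; cpd 1 h pre-infection; ZIKV MR766, MOI = 0.5, 24 h, 37 C; TR-FRET NS1 readout (two anti-NS1 Abs); norm. to no-virus vs infected.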
A general note: In qHTS, concentration-response curves come from the screen itself.

A short description of assay [6]: qHTS of pediatric cancer cell lines to identify multiple opportunities for drug repurposing: Primary screen for TC32 cells (AID 1347089). Also: nearly all actives have a fitted effect of over 60% in size. The method in brief: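 A viability screen of TC32 cells was run over 48 h, with primary MIPE doses spanning 0.78 nM–46 µM and NPC doses 0.59 nM–46 µM. ATP luminescence (CellTiter-Glo) served as the read-out.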
A short description of assay [7]: qHTS of pediatric cancer cell lines to identify multiple opportunities for drug repurposing: Primary screen for DAOY cells (AID 1347090). Also: series mostly up to about 46 µM; nearly all actives have a fitted effect of over 55% in size. The method in brief:
(§1)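 Viability measured as metabolically active cells via CellTiter-Glo luminescence following 48 hours of compound exposure, 11-point dilutions in confirmatory testing. 500-1,000 cells/well plated 5 hours before dosing; controls were DMSO and 2.3 µM bortezomib.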

Assay [8] can be described thus: qHTS of pediatric cancer cell lines to identify multiple opportunities for drug repurposing: Primary screen for SJ-GBM2 cells (AID 1347091). The method in brief:
as §1

Assay [9] is described as follows: qHTS of pediatric cancer cell lines to identify multiple opportunities for drug repurposing: Primary screen for A673 cells (AID 1347092). Also: nearly all actives have a fitted effect of over 45% in size. The method in brief:
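Titration-based qHTS on A673 cells: MIPE compounds spanned 11 points (0.78 nM to 46 µM final), NPC compounds 8 points (0.59 nM to 46 µM final). Viability after 48 h was measured by ATP luminescence.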

Assay [10] in a line: qHTS of pediatric cancer cell lines to identify multiple opportunities for drug repurposing: Primary screen for SK-N-MC cells (AID 1347093). Also: series mostly up to about 46 µM. The method in brief: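 Metabolically active cells were quantified by ATP-dependent luminescence (CellTiter-Glo, 15 min at room temperature) following 48 h treatment. Cells had been plated at 500-1,000 per well and settled for 5 h beforehand.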

Assay [11] can be described thus: qHTS of pediatric cancer cell lines to identify multiple opportunities for drug repurposing: Primary screen for BT-37 cells (AID 1347094). Also: series mostly up to about 57 µM. The method in brief:
(§2)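 Viability was measured as metabolically active cells after 48 hours of treatment, read by CellTiter-Glo luminescence. Compounds were tested at multiple final concentrations, giving concentration-response curves.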

Assay [12] can be described thus: qHTS of pediatric cancer cell lines to identify multiple opportunities for drug repurposing: Primary screen for NB-EBc1 cells (AID 1347095). The method in brief:
as §2

`Oc1ccccc1C=NCc1ccccc1`: the outcome in assay [1] was inactive. For the same molecule, the Potency entry in assay [2], in [3], in assay [4], in [5], in assay [6] and in assay [7] was “inactive” in each case. In addition, the Potency entry in assay [8], in assay [9], in assay [10], in assay [11] and in assay [12] was “inactive” throughout.
On to `CCNC(=O)NCc1cccc(Cl)c1`, for which the molecule was called inactive in [1]. In addition, the Potency result in [2], in [3], in [4], in [5], in assay [6] and in [7] was “inactive” in each case. For the same molecule, the Potency entry in assay [8], in [9], in assay [10], in assay [11] and in assay [12] was “inactive” each time.
Consider `CCN(CC)CCNC(=O)c1cc(Br)c(N)cc1OC`, for which, in assay [1], the result was inactive. Also, the Potency entry in assay [2], in [3], in [4], in assay [5], in assay [6] and in assay [7] was “inactive” each time. In addition, the Potency entry in [8], in [9], in assay [10], in [11] and in assay [12] was “inactive” in each case.
In the case of `CC(=O)NCCCCCC(=O)O`, the molecule was classed as inactive in assay [1]. Also, the Potency result in assay [2], in assay [3], in [4], in [5], in assay [6] and in assay [7] was “inactive” throughout. Also, the Potency result in assay [8], in assay [9], in [10], in assay [11] and in assay [12] was “inactive” in each case.
Regarding `Cc1cc(C)cc(OCC2CNC(=O)O2)c1` (configuration not stated), in assay [1], the outcome was inactive. For the same molecule, the Potency result in [2], in [3], in assay [4], in assay [5], in [6] and in assay [7] was “inactive” each time. The Potency result in assay [8], in assay [9], in assay [10], in [11] and in assay [12] was “inactive” each time.
As to `CCNC(=O)/C=C/c1cccc(Br)c1`, in [1], the result was inactive. For the same molecule, the Potency entry in [2], in assay [3], in assay [4], in assay [5], in assay [6] and in assay [7] was “inactive” each time. In addition, the Potency entry in assay [8], in [9], in [10], in assay [11] and in [12] was “inactive” each time.
With `CCCCCCCCCCCCCCCCO`, the call in assay [1] was inactive. Also, the Potency result in [2], in assay [3], in assay [4], in [5], in [6] and in assay [7] was “inactive” throughout. The Potency result in [8], in [9], in assay [10], in assay [11] and in assay [12] was “inactive” each time.
In the case of `CCC(C(=O)OCCOCCN(CC)CC)c1ccccc1` (configuration not stated), the call in [1] was inactive. Moreover, the Potency entry in [2], in assay [3], in assay [4], in assay [5], in assay [6] and in assay [7] was “inactive” each time. In addition, the Potency result in [8], in assay [9], in assay [10], in assay [11] and in assay [12] was “inactive” throughout.
Consider `CCOc1cc(OCC)c(C(=O)CCC(=O)O)cc1OCC`, for which, in assay [1], the call was inactive. In addition, the Potency entry in assay [2], in [3], in [4], in assay [5], in [6] and in assay [7] was “inactive” throughout. For the same molecule, the Potency entry in assay [8], in assay [9], in assay [10], in assay [11] and in assay [12] was “inactive” throughout.
As to `CCC1Nc2cc(Cl)c(S(N)(=O)=O)cc2S(=O)(=O)N1` (configuration not stated), in assay [1], the call was inactive. The Potency entry in [2], in assay [3], in assay [4], in assay [5], in assay [6] and in [7] was “inactive” in each case. Moreover, the Potency entry in assay [8], in assay [9], in assay [10], in assay [11] and in assay [12] was “inactive” throughout.
As to `CCOCCn1c(N2CCCN(C)CC2)nc2ccccc21`, the molecule was classed as inactive in assay [1]. Also, the Potency entry in assay [2], in assay [3], in assay [4], in assay [5], in assay [6] and in [7] was “inactive” in each case. Also, the Potency entry in [8], in assay [9], in assay [10], in assay [11] and in assay [12] was “inactive” in each case.
`COc1ccc(/C=N/NC(=O)c2ccncc2)cc1OC`: the call in [1] was inactive. The Potency result in assay [2], in [3], in [4], in [5], in assay [6] and in assay [7] was “inactive” each time. Besides, the Potency entry in assay [8], in [9], in [10], in assay [11] and in [12] was “inactive” throughout.
With `Cc1nc(-c2ccc(Cl)cc2)oc1COC(C)(C)C(=O)O`, in assay [1], the molecule was classed as inactive. Also, the Potency entry in [2], in assay [3], in [4], in assay [5], in assay [6] and in assay [7] was “inactive” throughout. Further, the Potency result in assay [8], in assay [9], in assay [10], in assay [11] and in assay [12] was “inactive” each time.
Regarding `C[N+]1(C)CCC(=C(c2ccccc2)c2ccccc2)CC1`, the outcome in [1] was inactive. Further, the Potency result in assay [2], in assay [3], in assay [4], in assay [5], in [6] and in assay [7] was “inactive” each time. The Potency entry in [8], in assay [9], in [10], in assay [11] and in assay [12] was “inactive” in each case.
For the molecule `CC(=O)Oc1ccc(C)cc1`, the molecule was classed as inactive in assay [1]. Moreover, the Potency result in [2], in [3], in assay [4], in assay [5], in assay [6] and in assay [7] was “inactive” throughout. Besides, the Potency entry in assay [8], in [9], in assay [10], in [11] and in [12] was “inactive” in each case.
Turning to `COc1cc(NS(=O)(=O)c2ccc(N)cc2)ncn1`, in [1], the call was inactive. Also, the Potency entry in assay [2], in [3], in [4], in assay [5], in assay [6] and in [7] was “inactive” throughout. For the same molecule, the Potency entry in assay [8], in [9], in [10], in assay [11] and in assay [12] was “inactive” each time.
On to `Nc1nc(N)c(-c2ccccc2)s1`, for which, in assay [1], the molecule was classed as inactive. Besides, the Potency entry in assay [2], in [3], in [4], in assay [5], in assay [6] and in assay [7] was “inactive” throughout. Further, the Potency result in assay [8], in assay [9], in [11] and in [12] was “inactive” each time.
As to `COc1ccc(-c2cc(C(F)F)nn2-c2ccc(S(N)(=O)=O)cc2)cc1F`, the molecule was classed as inactive in assay [1]. Further, the Potency result in assay [2], in assay [3], in [4], in [5], in assay [6] and in assay [7] was “inactive” in each case. Besides, the Potency result in assay [8], in assay [9], in assay [10], in assay [11] and in [12] was “inactive” throughout.
As to `CC(=O)OCC(=O)[C@H]1CC[C@H]2[C@@H]3CCC4=CC(=O)CC[C@]4(C)[C@H]3CC[C@]12C`, in assay [1], the outcome was inactive. Also, the Potency result in assay [2], in [3], in assay [5], in assay [6], in assay [7] and in assay [8] was “inactive” throughout. The Potency entry in assay [9], in assay [10], in [11] and in assay [12] was “inactive” each time. For the same molecule, the Potency in [4] is 7.31 µM (active).
